Assay [1] can be described thus: qHTS assay for small molecules that induce genotoxicity in human embryonic kidney cells expressing luciferase-tagged ATAD5 (AID 651632). Note: nearly all actives have a fitted effect of over 15% in size. Note: potency is the fitted concentration of half-maximal effect. Summed up: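 HEK293T cells carrying luciferase-tagged ATAD5 were given compound or DMSO vehicle and incubated 16 hr at 37C, 5% CO2. Luciferase activity was read after 30 min at room temperature with Amplite; a rise signals genotoxic stress.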
In general terms: In qHTS, concentration-response curves come from the screen itself.

Assay [2] can be described thus: qHTS assay to test for compound auto fluorescence at 590 nm (red) in HepG2 cells (AID 720674). The essentials:
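Seeding: 2,000 HepG2 cells/well, MEM/10% FBS, overnight 37 C. Dosing: compound vs DMSO. Incubation: 1 hr, 37 C, 5% CO2. Read: fluorescence 540 ex/590 em, Rose Bengal sodium as red reference.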

Assay [3] can be described thus: qHTS assay to test for compound auto fluorescence at 535 nm (green) in HepG2 cells (AID 720675).
The nature of assay [4]: qHTS assay to test for compound auto fluorescence at 460 nm (blue) in HEK293 cells (AID 720678). Summed up: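 Triamterene serves as the blue fluorophore standard. Compound signal at 405/460 nm is read in HEK293 wells (2,000 cells, 10% dialyzed FBS) after overnight treatment at 37C.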
The nature of assay [5]: qHTS assay to test for compound auto fluorescence at 590 nm (red) in HEK293 cells (AID 720679). Summed up:
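We plated HEK293 cells in 10% dialyzed FBS medium, let them adhere for 4-5 hr, then added 23 nL compound. Overnight at 37C and 5% CO2 preceded fluorescence measurement at 540/590nm.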

Assay [6] in a line: qHTS assay for small molecule agonists of the p53 signaling pathway - cell viability (AID 651633; calls by dose curve;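 note: p53RE-bla HCT reporter cells with a stable beta-lactamase p53 reporter; series mostly up to about 83 µM; nearly all actives have a fitted effect of over 30% in size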). Summed up: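 p53RE-bla cells were treated with compound for 16 hours at 37 C. Cytotoxicity was then measured as CellTiter-Glo luminescence after 30 min at room temperature.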
The nature of assay [7]: qHTS assay for small molecule disruptors of the mitochondrial membrane potential - cell viability (AID 720634; calls by dose curve;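 note: human HepG2 liver cancer cells; series mostly up to about 83 µM; nearly all actives have a fitted effect of over 20% in size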). The essentials:
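HepG2 cells, 2,000 per well, attached overnight, then treated 1 hr at 37 C, 5% CO2. Viability read as ATP by CellTiter-Glo luminescence after 30 min at room temperature. Read in the same wells as the m-MPI membrane-potential dye assay.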

The nature of assay [8]: qHTS assay for small molecule disruptors of the mitochondrial membrane potential (AID 720635). Note: potency is the fitted concentration of half-maximal effect. Summed up:
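HepG2 cells exposed to compound 1 hr at 37C, then Mito-MPS dye 30 min. Ratio read of aggregate (540/590 nm) versus monomer (490/535 nm) fluorescence.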

The nature of assay [9]: qHTS assay for small molecules that induce genotoxicity in human embryonic kidney cells expressing luciferase-tagged ATAD5 - cell viability (AID 651634; calls by dose curve; note: nearly all actives have a fitted effect of over 25% in size). Summed up:
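HEK293T cells carrying luciferase-tagged ATAD5, 2,000 cells/well, exposed to compound for 15.5 hr at 37C. Viability read as live-cell protease activity by CellTiter-Fluor fluorescence after 30 min at 37C.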

Inconclusive results are not listed. Calls of active or inactive are those of the source. Unless noted, calls come from the whole dose curve; as a rule, active = well fitted curve in the direction sought with a large enough effect in the repeat runs; inconclusive = weak or mixed curves; inactive = no such curve, though single readings can be large; an effect the other way counts as inactive or inconclusive.

As for `COc1cc2ncnc(Nc3ccc(F)c(Cl)c3)c2cc1OCCCN1CCOCC1`, the Potency entry in assay [1] and in assay [4] was “inactive” each time. Also, the outcome in [2], in [3] and in [5] was inactive.
For the compound `COCCOC`, the Potency result in assay [6], in assay [7], in assay [8] and in [4] was “inactive” in each case. The compound was classed as inactive in assay [2], in [3] and in assay [5].
Regarding `CN(C)CCOC1=Cc2ccccc2Sc2ccc(Cl)cc21`, the Potency result in assay [1], in assay [9], in assay [7] and in assay [4] was “inactive” throughout. Further, the outcome in [2], in assay [3] and in [5] was inactive.
Consider `O=C(CS)OCCOC(=O)CS`, for which, in [1], the Potency is 30.6 µM (active). The Potency result in assay [9], in assay [7] and in [4] was “inactive” each time. Further, the outcome in [2], in assay [3] and in assay [5] was inactive.
On to `CC(C)C(OC(=O)c1ccccc1)C(C)(C)COC(=O)c1ccccc1` (stereo unspecified), for which the Potency entry in [1], in assay [9] and in assay [4] was “inactive” in each case. Further, the Potency in assay [8] was 27.3 µM (active). Moreover, the compound was classed as inactive in assay [2], in assay [3] and in assay [5].
For `CCCC1C(CC)=CC(CC)=CN1c1ccccc1` (stereo unspecified), the Potency entry in assay [1], in assay [9] and in [4] was “inactive” in each case. The Potency in [8] was 54.5 µM (active). Also, the call in assay [2], in assay [3] and in [5] was inactive.
For `NC(=O)Cn1c(=O)cc(CCN2CCN(c3nccc4sccc34)CC2)c2ccc(F)cc21`, the Potency entry in [1], in assay [9], in assay [7] and in assay [4] was “inactive” in each case. Further, the outcome in assay [3] and in assay [5] was inactive.
As for `CC1=C(C=O)C(C)(C)CCC1`, the Potency entry in assay [1], in assay [9], in assay [7] and in [4] was “inactive” in each case. For the same compound, in assay [3], the compound was called inactive.
Consider `O=c1[nH]c2ccc(S(=O)CCN3CCC(Cc4ccc(F)cc4)CC3)cc2o1` (stereo unspecified), for which the Potency result in assay [1], in assay [9], in [7] and in assay [4] was “inactive” throughout. In addition, the outcome in assay [2], in assay [3] and in assay [5] was inactive.
Regarding `CCc1cccc(N(C)C(N)=Nc2cccc3ccccc23)c1`, the Potency entry in assay [6], in assay [9], in assay [7], in [8] and in [4] was “inactive” in each case. Moreover, the compound was classed as inactive in assay [2], in assay [3] and in [5].

Values taken from PubChem BioAssay (Tox21).
